The inhibition is the change of the read-out against control, counted positive when it falls.

The target in assay [1] is Mitogen-activated protein kinase kinase kinase kinase 4 (Homo sapiens) (UniProt O95819). Conditions: at 1 µM.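 Further: reported figure is an averaged inhibition value.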
Assay [2] addresses Dual specificity mitogen-activated protein kinase kinase 1 (Homo sapiens) (UniProt Q02750). Conditions: at 0.1 µM.
For assay [3] the target is unchanged. Conditions: at 1 µM.
The target of assay [4] is Misshapen-like kinase 1 (Homo sapiens) (UniProt Q8N4C8). Conditions: at 0.1 µM.
Sequence of Misshapen-like kinase 1 (Homo sapiens) (Q8N4C8 whole entry, looked up): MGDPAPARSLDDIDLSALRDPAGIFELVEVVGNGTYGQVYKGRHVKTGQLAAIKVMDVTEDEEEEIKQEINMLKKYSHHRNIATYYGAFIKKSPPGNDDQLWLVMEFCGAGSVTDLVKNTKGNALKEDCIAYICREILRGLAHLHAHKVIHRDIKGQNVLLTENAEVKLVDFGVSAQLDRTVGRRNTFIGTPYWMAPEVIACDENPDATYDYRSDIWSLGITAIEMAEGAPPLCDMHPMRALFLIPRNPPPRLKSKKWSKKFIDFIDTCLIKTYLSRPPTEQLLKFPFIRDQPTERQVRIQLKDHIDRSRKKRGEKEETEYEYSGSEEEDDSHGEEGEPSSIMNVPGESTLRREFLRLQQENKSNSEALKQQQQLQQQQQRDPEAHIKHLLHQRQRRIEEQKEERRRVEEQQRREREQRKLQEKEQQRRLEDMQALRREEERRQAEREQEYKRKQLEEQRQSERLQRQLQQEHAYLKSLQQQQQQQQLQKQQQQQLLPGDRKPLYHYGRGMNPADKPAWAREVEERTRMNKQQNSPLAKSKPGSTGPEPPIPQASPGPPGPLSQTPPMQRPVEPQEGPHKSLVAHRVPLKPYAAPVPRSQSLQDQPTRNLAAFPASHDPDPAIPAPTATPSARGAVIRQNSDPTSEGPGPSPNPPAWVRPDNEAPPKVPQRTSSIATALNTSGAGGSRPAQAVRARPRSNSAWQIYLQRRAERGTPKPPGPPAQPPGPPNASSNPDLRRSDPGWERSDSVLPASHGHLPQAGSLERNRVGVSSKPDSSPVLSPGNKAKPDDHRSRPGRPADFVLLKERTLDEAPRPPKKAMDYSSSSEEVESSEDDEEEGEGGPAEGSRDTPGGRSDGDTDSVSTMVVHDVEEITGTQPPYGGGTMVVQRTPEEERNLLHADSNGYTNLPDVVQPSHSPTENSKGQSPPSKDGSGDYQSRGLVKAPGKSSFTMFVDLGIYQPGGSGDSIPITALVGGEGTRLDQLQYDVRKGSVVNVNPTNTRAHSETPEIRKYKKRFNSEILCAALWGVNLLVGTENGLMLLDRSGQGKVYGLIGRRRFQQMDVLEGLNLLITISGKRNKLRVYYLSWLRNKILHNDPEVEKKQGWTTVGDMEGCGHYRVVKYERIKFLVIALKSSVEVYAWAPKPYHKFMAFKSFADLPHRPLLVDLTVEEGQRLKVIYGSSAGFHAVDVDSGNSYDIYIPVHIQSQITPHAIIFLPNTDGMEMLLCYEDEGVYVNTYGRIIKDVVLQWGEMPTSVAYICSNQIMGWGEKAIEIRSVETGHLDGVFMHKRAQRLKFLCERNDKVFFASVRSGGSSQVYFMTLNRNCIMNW
The target is the same in assay [5]. The note with it: at 1 µM.
Assay [6] has as its target T1, Serine/threonine-protein kinase 4 (Homo sapiens) (UniProt Q13043).
T1 sequence (whole entry): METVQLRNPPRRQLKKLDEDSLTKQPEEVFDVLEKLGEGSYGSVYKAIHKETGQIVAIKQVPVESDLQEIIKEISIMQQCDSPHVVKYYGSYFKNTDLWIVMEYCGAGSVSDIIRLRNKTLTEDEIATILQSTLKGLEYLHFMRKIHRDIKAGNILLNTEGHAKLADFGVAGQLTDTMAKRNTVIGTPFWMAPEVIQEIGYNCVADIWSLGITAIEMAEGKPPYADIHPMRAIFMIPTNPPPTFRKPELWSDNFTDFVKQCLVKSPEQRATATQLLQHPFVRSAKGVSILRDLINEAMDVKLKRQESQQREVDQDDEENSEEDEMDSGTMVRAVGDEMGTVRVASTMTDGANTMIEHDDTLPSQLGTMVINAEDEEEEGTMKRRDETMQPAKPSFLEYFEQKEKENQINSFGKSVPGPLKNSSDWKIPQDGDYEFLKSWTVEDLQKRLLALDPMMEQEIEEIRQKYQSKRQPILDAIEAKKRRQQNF
Conditions: at 0.1 µM.

Assay [7] deals with T1, Serine/threonine-protein kinase 4 (Homo sapiens). The note with it: at 1 µM.
Assay [8] deals with T2, Serine/threonine-protein kinase 3 (Homo sapiens) (UniProt Q13188).
T2 sequence (whole entry): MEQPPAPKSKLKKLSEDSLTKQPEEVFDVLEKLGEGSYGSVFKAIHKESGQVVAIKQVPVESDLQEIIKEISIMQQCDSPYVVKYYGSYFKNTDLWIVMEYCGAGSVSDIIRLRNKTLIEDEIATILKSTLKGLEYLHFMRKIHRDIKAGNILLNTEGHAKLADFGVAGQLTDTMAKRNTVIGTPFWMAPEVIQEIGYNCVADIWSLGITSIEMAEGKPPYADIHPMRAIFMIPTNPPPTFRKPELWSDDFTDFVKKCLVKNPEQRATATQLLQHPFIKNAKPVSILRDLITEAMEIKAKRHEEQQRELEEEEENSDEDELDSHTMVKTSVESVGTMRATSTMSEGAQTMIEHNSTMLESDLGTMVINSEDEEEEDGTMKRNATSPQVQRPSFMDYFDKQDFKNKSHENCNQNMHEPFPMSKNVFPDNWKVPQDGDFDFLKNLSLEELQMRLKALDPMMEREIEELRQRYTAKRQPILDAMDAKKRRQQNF
Conditions: at 0.1 µM.

The target of assay [9] is T2, Serine/threonine-protein kinase 3 (Homo sapiens). The note with it: at 1 µM.
Assay [10] deals with Serine/threonine-protein kinase 26 (Homo sapiens) (UniProt Q9P289). Conditions: at 0.1 µM.
Sequence of Serine/threonine-protein kinase 26 (Homo sapiens) (Q9P289 2-416 limits assumed): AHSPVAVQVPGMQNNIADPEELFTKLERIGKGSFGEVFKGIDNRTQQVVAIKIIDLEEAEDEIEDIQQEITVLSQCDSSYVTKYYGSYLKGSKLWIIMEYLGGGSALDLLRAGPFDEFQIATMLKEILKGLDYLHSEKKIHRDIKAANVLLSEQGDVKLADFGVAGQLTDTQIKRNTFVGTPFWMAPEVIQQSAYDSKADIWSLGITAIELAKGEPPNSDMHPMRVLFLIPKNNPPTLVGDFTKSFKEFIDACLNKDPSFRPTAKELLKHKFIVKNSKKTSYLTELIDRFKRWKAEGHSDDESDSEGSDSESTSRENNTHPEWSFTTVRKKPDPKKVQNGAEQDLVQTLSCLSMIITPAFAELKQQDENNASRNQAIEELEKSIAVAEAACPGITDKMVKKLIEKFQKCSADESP
Assay [11] shares this target. Conditions: at 1 µM.
For assay [12], the target named is Serine/threonine-protein kinase PAK 1 (Homo sapiens) (UniProt Q13153). Conditions: at 0.1 µM.
Sequence of Serine/threonine-protein kinase PAK 1 (Homo sapiens) (Q13153 whole entry): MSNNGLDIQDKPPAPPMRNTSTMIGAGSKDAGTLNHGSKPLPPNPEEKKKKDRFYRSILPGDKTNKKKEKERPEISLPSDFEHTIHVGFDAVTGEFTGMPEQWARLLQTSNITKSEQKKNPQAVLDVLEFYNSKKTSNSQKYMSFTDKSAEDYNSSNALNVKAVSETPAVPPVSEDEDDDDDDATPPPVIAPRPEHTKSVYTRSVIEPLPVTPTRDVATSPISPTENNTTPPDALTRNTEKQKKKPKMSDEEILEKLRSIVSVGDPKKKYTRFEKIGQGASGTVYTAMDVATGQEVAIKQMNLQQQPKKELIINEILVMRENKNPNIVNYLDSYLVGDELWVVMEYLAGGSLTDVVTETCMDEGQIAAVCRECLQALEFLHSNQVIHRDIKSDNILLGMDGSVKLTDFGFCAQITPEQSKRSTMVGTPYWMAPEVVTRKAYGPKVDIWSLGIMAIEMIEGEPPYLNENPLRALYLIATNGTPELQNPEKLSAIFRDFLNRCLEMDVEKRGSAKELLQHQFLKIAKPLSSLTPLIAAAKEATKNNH
The target is the same in assay [13]. The note with it: at 1 µM.
Assay [14] has as its target Serine/threonine-protein kinase PAK 2 (Homo sapiens) (UniProt Q13177). The note with it: at 0.1 µM.
Assay [15] has the same target. Conditions: at 1 µM.
Assay [16] deals with Serine/threonine-protein kinase PAK 3 (Homo sapiens) (UniProt O75914). Conditions: at 0.1 µM.
Sequence of Serine/threonine-protein kinase PAK 3 (Homo sapiens) (O75914 whole entry, looked up): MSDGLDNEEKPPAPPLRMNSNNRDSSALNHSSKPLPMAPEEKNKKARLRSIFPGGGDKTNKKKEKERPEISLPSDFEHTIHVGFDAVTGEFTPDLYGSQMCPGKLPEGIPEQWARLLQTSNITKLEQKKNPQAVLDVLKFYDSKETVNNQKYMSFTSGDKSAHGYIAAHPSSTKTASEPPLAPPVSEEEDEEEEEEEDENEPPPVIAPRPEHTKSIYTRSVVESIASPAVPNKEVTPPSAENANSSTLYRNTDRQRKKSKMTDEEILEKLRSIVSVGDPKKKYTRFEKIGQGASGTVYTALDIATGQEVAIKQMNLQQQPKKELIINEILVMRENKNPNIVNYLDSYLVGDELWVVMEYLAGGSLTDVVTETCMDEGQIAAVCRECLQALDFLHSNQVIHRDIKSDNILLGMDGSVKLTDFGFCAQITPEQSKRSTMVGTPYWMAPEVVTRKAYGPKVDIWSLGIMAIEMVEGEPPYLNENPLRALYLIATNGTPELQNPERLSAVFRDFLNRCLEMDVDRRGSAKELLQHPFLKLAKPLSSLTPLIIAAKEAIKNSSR
The target is the same in assay [17]. The note with it: at 1 µM.
Assay [18] concerns the target Serine/threonine-protein kinase PAK 5 (Homo sapiens) (UniProt Q9P286). The note with it: at 0.1 µM.
Assay [19] shares this target. Conditions: at 1 µM.
The target in assay [20] is Serine/threonine-protein kinase PAK 6 (Homo sapiens) (UniProt Q9NQU5). The note with it: at 0.1 µM.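 Further: mean PAK6 inhibition reported from the GSK PKIS screen.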

Sequence of Dual specificity mitogen-activated protein kinase kinase 1 (Homo sapiens) (Q02750 whole entry): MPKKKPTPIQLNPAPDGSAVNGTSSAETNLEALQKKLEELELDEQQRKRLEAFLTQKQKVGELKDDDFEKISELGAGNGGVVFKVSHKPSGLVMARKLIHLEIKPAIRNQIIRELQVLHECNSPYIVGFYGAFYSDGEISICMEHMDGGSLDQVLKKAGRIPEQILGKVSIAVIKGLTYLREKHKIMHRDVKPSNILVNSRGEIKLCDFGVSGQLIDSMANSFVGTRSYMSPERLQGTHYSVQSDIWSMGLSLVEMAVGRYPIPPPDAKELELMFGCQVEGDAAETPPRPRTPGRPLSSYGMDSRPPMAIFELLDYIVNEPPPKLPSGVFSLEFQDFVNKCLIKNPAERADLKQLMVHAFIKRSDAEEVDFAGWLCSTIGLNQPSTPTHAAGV
Sequence of Serine/threonine-protein kinase PAK 2 (Homo sapiens) (Q13177 whole entry): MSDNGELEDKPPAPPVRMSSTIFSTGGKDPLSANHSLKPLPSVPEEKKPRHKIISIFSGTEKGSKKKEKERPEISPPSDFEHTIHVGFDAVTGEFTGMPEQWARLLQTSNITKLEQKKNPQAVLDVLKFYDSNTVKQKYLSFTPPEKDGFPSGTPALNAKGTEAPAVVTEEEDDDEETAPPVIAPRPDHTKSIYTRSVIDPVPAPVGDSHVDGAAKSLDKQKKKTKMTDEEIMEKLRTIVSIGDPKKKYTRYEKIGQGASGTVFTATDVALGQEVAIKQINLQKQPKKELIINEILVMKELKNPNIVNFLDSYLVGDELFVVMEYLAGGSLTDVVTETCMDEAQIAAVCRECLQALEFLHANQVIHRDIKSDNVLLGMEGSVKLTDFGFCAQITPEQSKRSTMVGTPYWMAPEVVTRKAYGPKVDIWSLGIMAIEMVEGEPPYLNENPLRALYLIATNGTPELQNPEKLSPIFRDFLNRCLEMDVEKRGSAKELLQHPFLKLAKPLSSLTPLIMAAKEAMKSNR
Sequence of Mitogen-activated protein kinase kinase kinase kinase 4 (Homo sapiens) (O95819 2-1239 limits assumed): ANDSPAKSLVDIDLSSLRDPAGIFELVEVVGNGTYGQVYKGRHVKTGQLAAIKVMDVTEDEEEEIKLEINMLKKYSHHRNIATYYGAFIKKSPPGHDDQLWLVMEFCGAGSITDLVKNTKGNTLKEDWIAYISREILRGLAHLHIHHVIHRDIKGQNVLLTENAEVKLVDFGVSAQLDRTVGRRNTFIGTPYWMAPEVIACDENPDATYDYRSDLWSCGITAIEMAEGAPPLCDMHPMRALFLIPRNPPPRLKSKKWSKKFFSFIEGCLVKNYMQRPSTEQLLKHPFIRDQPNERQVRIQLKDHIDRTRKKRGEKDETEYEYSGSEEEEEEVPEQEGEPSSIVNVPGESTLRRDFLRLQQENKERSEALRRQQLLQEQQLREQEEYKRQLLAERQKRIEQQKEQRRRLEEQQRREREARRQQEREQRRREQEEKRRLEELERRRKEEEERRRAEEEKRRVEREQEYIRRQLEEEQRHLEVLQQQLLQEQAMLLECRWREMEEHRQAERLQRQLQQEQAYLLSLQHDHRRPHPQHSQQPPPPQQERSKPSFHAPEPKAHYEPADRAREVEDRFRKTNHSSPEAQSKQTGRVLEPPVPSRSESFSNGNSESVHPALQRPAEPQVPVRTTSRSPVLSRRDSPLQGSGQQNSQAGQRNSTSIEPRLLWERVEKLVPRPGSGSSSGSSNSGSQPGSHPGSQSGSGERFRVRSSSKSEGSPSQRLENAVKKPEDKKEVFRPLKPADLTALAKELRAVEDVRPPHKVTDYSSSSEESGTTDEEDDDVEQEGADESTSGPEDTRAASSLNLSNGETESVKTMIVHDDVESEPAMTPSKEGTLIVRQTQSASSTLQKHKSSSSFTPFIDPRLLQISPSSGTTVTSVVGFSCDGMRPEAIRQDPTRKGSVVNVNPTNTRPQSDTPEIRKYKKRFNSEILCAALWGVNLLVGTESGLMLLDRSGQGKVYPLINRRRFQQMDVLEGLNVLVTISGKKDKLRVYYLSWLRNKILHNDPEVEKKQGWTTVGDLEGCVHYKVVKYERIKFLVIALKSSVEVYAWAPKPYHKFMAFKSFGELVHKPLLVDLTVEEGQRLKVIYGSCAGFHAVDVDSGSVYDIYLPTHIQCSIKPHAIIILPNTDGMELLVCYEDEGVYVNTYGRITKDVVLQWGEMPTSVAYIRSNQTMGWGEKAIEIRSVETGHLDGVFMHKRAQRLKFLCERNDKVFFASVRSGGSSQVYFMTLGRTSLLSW

On to `CN(C)c1ccc2c(c1)/C(=C/Nc1ccc(S(N)(=O)=O)cc1)C(=O)N2`, for which the inhibition was determined as 70% in [1]; 2.52% in assay [2]; 6.25% in [3]; 18.1% in assay [4]; 63.6% in assay [5]; 44.2% in assay [6]. In addition, the inhibition in assay [7] worked out at 71.7%; in [8], 32.3%; in assay [9], 68%; in assay [10], 0.49%; in assay [11] it was 20.2%; in assay [12], 4.25%. Also, the inhibition in assay [13] was 2.53%; in assay [14], -0.61%; in assay [15], 0.6%; in assay [16] it was 1.32%; in [17] it was 2.05%; in [18] it was -3.51%. In addition, the inhibition in assay [19] is -4.48%; in assay [20] it was 11.8%.
As to `CCC(=O)Nc1ccc(C)c(-c2ccc(C(=O)NCC3CC3)cc2)c1`, the inhibition in [1] was 5.43%; in [2], 3.72%; in assay [3] it was 2.87%; in assay [4] it was 7.03%; in assay [5], 5.64%; in [6] it was 2.76%. Moreover, the inhibition was 3.12% in assay [7]; 3.02% in assay [8]; 2.84% in assay [9]; -1.82% in assay [10]; -3.71% in assay [11]; 3.98% in assay [12]. The inhibition in assay [13] is 9.02%; in [14], 0.42%; in assay [15], 0.8%; in assay [16], 2.56%; in assay [17], 3.37%; in assay [18], -0.07%. In addition, the results for the inhibition in assay [19] and in [20] were -2.96% and -8.71%, respectively.
`COc1cc(N2CCN(C(C)C)CC2)ccc1Nc1nc(Nc2ccc(F)cc2C(=O)NC[C@@H](O)CO)c2cc[nH]c2n1`: the inhibition in [1] amounted to 13.6%; in [2] it was 6.5%; in assay [3], 5.77%; in [4], 7.5%; in assay [5], 12%; in [6], 4.86%. In addition, the inhibition was 6.99% in assay [7]; 6.36% in assay [8]; 7.9% in assay [9]; -1.23% in assay [10]; -2.64% in assay [11]; 4.77% in assay [12]. Moreover, the inhibition in assay [13] is 11.8%; in assay [14] it was 1.33%; in [15], 1.54%; in assay [16], 4.85%; in [17], 6.19%; in [18] it was 2.5%. Besides, the values for the inhibition in assay [19] and in assay [20] were -2.48% and 5.3%, respectively.
For the compound `CN1CCN(CCCNc2nc3ccc(Oc4ccc(NC(=O)Nc5cc(C(F)(F)F)ccc5F)cc4)cc3[nH]2)CC1`, the inhibition in [1] was 2.12%; in assay [2] it was 2.3%; in [3], 1.94%; in [4], 1.67%; in assay [5], 1.26%; in assay [6] it was 3.59%. In addition, the inhibition in [7] is 3.57%; in assay [8], 2.61%; in [9] it was 3.55%; in [10], 1.41%; in assay [11], 0.74%; in assay [12], 3.77%. Also, the inhibition in assay [13] was 2.58%; in assay [14], 1.22%; in [15] it was 1.06%; in assay [16], 1.62%; in [17], 2.65%; in assay [18] it was 1.27%. For the same compound, the inhibition in assay [19] is 8.65%; in [20] it was -3.01%.
Take `O=C1NC(=O)C(c2cccc(Cl)c2)=C1Nc1ccc(Cl)c(C(=O)O)c1`: the inhibition came to 8.37% in [1]; 5.3% in [2]; 2.84% in [3]; 4.74% in [4]; 7.9% in [5]; 5.13% in assay [6]. Also, the inhibition in assay [7] was found to be 7.28%; in assay [8] it was 6.05%; in [9], 9.28%; in [10], 0.55%; in assay [11] it was 0.53%; in assay [12], 4.41%. Also, the inhibition in assay [13] amounted to 6.62%; in assay [14], 2.04%; in assay [15] it was 0.87%; in [16], 3.53%; in assay [17], 3.74%; in assay [18], 0.06%. Also, the inhibition is 0.5% in assay [19] and -2.69% in assay [20].
With `c1ccc(Oc2ccc(Nc3ncc(-c4ccccc4)o3)cc2)cc1`, the inhibition in assay [1] was 6.86%; in [2], 0.88%; in assay [3], 1.76%; in assay [4] it was 3.49%; in assay [5], 7.84%; in [6], 1.03%. The inhibition in assay [7] was 1.83%; in assay [8] it was 0.33%; in assay [9], 0.37%; in [10], -1.17%; in [11] it was 0.79%; in [12], -1.14%. In addition, the inhibition in assay [13] is 6.59%; in assay [14] it was 0.5%; in assay [15], -0.36%; in assay [16] it was 0.64%; in [17], 0.63%; in assay [18], -0.61%. For the same compound, the inhibition was 2.2% in [19] and -2.49% in assay [20].

These data come from ChEMBL document CHEMBL1961873, “Compounds: GSK PKIS; Assays: Nanosyn kinase panel” (2012).
